Assay outcomes from PubChem BioAssay.
This is a sample that favours compounds with a hit; in the whole collection about 2.3% have one here.
CHRM1 agonist: activates human CHRM1 receptor | P11229 | actives 0.33% (n = 360,000) | CHO-K1 hM1, Fluo-8 calcium fluorescence, agonist mode; 0% DMSO, 100% acetylcholine EC100 | activation, % at 3 µM;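 active = activation above the run's mean compound activation plus 3 SD, cut at about 16% in these data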;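 note: peak over basal fluorescence ratio within a 140 s kinetic read after compound addition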
Target sequence (P11229 whole entry, looked up): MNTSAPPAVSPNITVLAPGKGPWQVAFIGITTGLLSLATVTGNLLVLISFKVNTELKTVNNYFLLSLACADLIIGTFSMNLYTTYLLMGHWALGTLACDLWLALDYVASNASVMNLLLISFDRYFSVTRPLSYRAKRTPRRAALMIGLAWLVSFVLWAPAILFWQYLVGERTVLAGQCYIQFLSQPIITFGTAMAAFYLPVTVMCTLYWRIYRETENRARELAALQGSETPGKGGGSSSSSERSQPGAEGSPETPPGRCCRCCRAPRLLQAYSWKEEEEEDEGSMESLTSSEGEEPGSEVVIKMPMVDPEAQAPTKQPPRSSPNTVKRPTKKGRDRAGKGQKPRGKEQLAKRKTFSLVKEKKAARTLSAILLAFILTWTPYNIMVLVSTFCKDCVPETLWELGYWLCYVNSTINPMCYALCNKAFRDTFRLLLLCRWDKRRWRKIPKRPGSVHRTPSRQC
CHO-K1 Ca antag: nonselective inhibitor or artifact in parental CHO-K1 cells | actives 0.6% (n = 360,000) | ATP-induced calcium, Fluo-8 fluorescence | inhibition, % at 3 µM;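 active = inhibition above a per-plate cutoff, the plate's mean sample inhibition plus 3 SD, cut at about 24% in these data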;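 note: 0% = DMSO plus EC80 ATP and 100% = DMSO alone without ATP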
M1 PAM: potentiates human M1 receptor response to acetylcholine; P11229; CHO-K1 hM1, Fluo-8 calcium fluorescence, ACh EC20; 0% = ACh EC20, 100% = maximal ACh; activation, % at 3 µM; actives 0.088% (n = 360,000); in the data active = activation above about 19%, passing the limit was not always enough
CHO-K1 Ca PAM: M1 PAM counterscreen hit in parental CHO-K1 cells; ATP EC20, Fluo-8 calcium fluorescence; 0% at ATP EC20, 100% at ATP max; activation, % at 3 µM; actives 0.02% (n = 360,000); AID 602247;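 active = activation above the run cutoff, the mean activation of all test compounds plus 3 SD, cut at about 40% in these data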;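 note: peak over basal fluorescence ratio in a 140 s read after ATP addition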
M1 ag parental: counter-screen for M1 agonists: effect in parental CHO-K1 cells | actives 0.48% (n = 360,000) | activation, % at 3 µM | Fluo-8 calcium fluorescence; scaled to maximal ATP response, vehicle zero; in the data active = activation above about 15%;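 note: untransfected CHO-K1 host cells lacking M1 receptor as counterscreen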
CHRM1 antagonist: antagonists of human M1 muscarinic receptor. P11229. CHO-K1 hM1, Fluo-8 calcium fluorescence, ACh EC80 antagonist. inhibition, % at 3 µM. actives 1.3% (n = 360,000). AID 588852;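 active = percent inhibition above its own plate's cutoff, namely the mean of that plate's compound wells plus 3 SD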;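 note: peak over basal fluorescence ratio during 140 s after agonist addition; 0% = ACh EC80 plus DMSO and 100% = DMSO alone without agonist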
* hit, by the source's call.

N#CC1=C(N)SC(N)=C(C#N)C1Cc1ccccc1 was read as CHRM1 agonist 6, CHO-K1 Ca antag -10, M1 PAM -4, CHO-K1 Ca PAM 9, M1 ag parental 7 and CHRM1 antagonist 0.
Screening CC(CN1CCN(CCOCCO)CC1)CN1c2ccccc2Sc2ccc(Cl)cc21 (stereo unspecified) returned CHRM1 agonist 0, CHO-K1 Ca antag -2, M1 PAM -28, CHO-K1 Ca PAM 9, M1 ag parental 6 and CHRM1 antagonist 56*.
Screening Cc1ccc(C)c2sc(N3CCN(C(=O)c4ccc([N+](=O)[O-])o4)CC3)nc12 returned CHRM1 agonist -3, CHO-K1 Ca antag 21, M1 PAM 0, CHO-K1 Ca PAM -35, M1 ag parental 0 and CHRM1 antagonist 0.
For CCOc1ccc(N2CC(O)=C(c3nc4ccccc4c(=O)[nH]3)C2=N)cc1 the results were CHRM1 agonist -5, CHO-K1 Ca antag 7, M1 PAM -6, CHO-K1 Ca PAM -5, M1 ag parental 0 and CHRM1 antagonist 2.
`CC1(C)Cc2c(sc(NC(=O)Cc3ccccc3)c2C#N)CO1` gave CHRM1 agonist -3, CHO-K1 Ca antag 1, M1 PAM 9, CHO-K1 Ca PAM 3, M1 ag parental 1 and CHRM1 antagonist -14.
Screening CCc1ccc(NC(=O)Nc2ccc3c(c2)N(C)C(=O)CS3)cc1 returned CHRM1 agonist 1, CHO-K1 Ca antag 16, M1 PAM -23, CHO-K1 Ca PAM 6, M1 ag parental 11 and CHRM1 antagonist 28.
CCC(C)NC(=O)CCS(=O)(=O)c1ccc(Br)s1 (stereo unspecified) was read as CHRM1 agonist -3, CHO-K1 Ca antag -5, M1 PAM 3, CHO-K1 Ca PAM 3, M1 ag parental 0 and CHRM1 antagonist 0.
Screening COc1cc(OC)c(OC)cc1CCC(C)NCCC(c1ccccc1)c1ccccc1 (stereo unspecified) returned CHRM1 agonist -9, CHO-K1 Ca antag 14, M1 PAM -35, CHO-K1 Ca PAM -4, M1 ag parental 5 and CHRM1 antagonist 74*.
For COc1ccc([C@H]2C[C@@H](n3cc(C4CC4)nn3)[C@H](O)CN2CC2CCCCC2)cc1 the results were CHRM1 agonist -2, CHO-K1 Ca antag -12, M1 PAM -1, CHO-K1 Ca PAM -1, M1 ag parental 0 and CHRM1 antagonist -4.
For Cc1c(C(=O)Nc2ccc3c(c2)OCCO3)sc2nc(-c3ccccc3)cn12 the results were CHRM1 agonist 0, CHO-K1 Ca antag 9, M1 PAM -24, CHO-K1 Ca PAM -10, M1 ag parental 15 and CHRM1 antagonist 42*.
Screening O=C(CCCCN1CCCCC1)c1ccc2c(c1)Cc1ccccc1-2 returned CHRM1 agonist -3, CHO-K1 Ca antag 2, M1 PAM -9, CHO-K1 Ca PAM 9, M1 ag parental 13 and CHRM1 antagonist 19.
For FC(F)(F)c1nc(-c2ccncc2)ncc1-c1nnnn1-c1ccccc1 the results were CHRM1 agonist -1, CHO-K1 Ca antag -8, M1 PAM 2, CHO-K1 Ca PAM 10, M1 ag parental 3 and CHRM1 antagonist -3.
CN(CC1CCCN(CCc2ccc(Cl)cc2)C1)C(=O)c1ccc2nc[nH]c2c1 (stereo unspecified) was read as CHRM1 agonist -7, CHO-K1 Ca antag -1, M1 PAM -20, CHO-K1 Ca PAM -3, M1 ag parental 0 and CHRM1 antagonist 48*.
Screening N#Cc1cccc(NC(=O)CSc2ccc3c4c(cccc24)C(=O)c2ccccc2-3)c1 returned CHRM1 agonist 44*, CHO-K1 Ca antag 17, M1 PAM -16, CHO-K1 Ca PAM 4, M1 ag parental 13 and CHRM1 antagonist 32*.
`Cc1nnc(Nc2ccc(C(=O)N3CCOCC3)cc2)c2ccccc12` gave CHRM1 agonist 0, CHO-K1 Ca antag -20, M1 PAM 27*, CHO-K1 Ca PAM 19, M1 ag parental 0 and CHRM1 antagonist -45.
`CCOC(=O)C1(C)CCCN(C(=O)COc2ccccc2)C1` (stereo unspecified) gave CHRM1 agonist -1, CHO-K1 Ca antag 3, M1 PAM 3, CHO-K1 Ca PAM -2, M1 ag parental 0 and CHRM1 antagonist -14.
Screening CCOC(=O)c1[nH]c2ccccc2c1N=CN(CC)CC returned CHRM1 agonist -6, CHO-K1 Ca antag -5, M1 PAM 2, CHO-K1 Ca PAM 5, M1 ag parental 1 and CHRM1 antagonist -2.
For CCC(=O)N1CCc2cc(S(=O)(=O)NCCC(=O)N3CCN(c4cccc(C)c4)C(C)C3)ccc21 (stereo unspecified) the results were CHRM1 agonist 1, CHO-K1 Ca antag 20, M1 PAM -16, CHO-K1 Ca PAM -7, M1 ag parental 16* and CHRM1 antagonist 23.
`COc1cccc(C(=O)C2CCCN(Cc3cn(CC(N)=O)c4ccccc34)C2)c1` (stereo unspecified) gave CHRM1 agonist -13, CHO-K1 Ca antag 32*, M1 PAM -3, CHO-K1 Ca PAM -11, M1 ag parental 0 and CHRM1 antagonist 0.
Screening OC(c1cc(C(F)(F)F)nc2c(Cl)cc(Cl)cc12)C1CCCCN1 (stereo unspecified) returned CHRM1 agonist 3, CHO-K1 Ca antag -1, M1 PAM 7, CHO-K1 Ca PAM 15, M1 ag parental 18* and CHRM1 antagonist -8.
Screening CCOC(=O)C1CCCN(C(=O)C(C)Oc2ccc(Cl)cc2Cl)C1 (stereo unspecified) returned CHRM1 agonist 21*, CHO-K1 Ca antag -5, M1 PAM -7, CHO-K1 Ca PAM 0, M1 ag parental 1 and CHRM1 antagonist -2.
`NC(=O)c1ccsc1NC(=O)COC(=O)/C=C/c1ccc([N+](=O)[O-])cc1` gave CHRM1 agonist 2, CHO-K1 Ca antag -3, M1 PAM -8, CHO-K1 Ca PAM 1, M1 ag parental 12 and CHRM1 antagonist 7.
COc1ccc(N=Cc2sc(O)c3ccccc23)cc1 was read as CHRM1 agonist 30*, CHO-K1 Ca antag 11, M1 PAM -11, CHO-K1 Ca PAM 10, M1 ag parental 14 and CHRM1 antagonist 30*.
For Nn1c(SCC(=O)Nc2nccs2)nnc1-c1ccccn1 the results were CHRM1 agonist 1, CHO-K1 Ca antag 8, M1 PAM 6, CHO-K1 Ca PAM -4, M1 ag parental 1 and CHRM1 antagonist -8.
For CC(C)NC(=O)c1ccc(CN2CCC(Cc3ccccc3)CC2)cc1 the results were CHRM1 agonist -8, CHO-K1 Ca antag -3, M1 PAM -27, CHO-K1 Ca PAM 1, M1 ag parental 1 and CHRM1 antagonist 84*.
For COC(=O)[C@@H](NC(=O)c1ccccc1OC1CCN(S(C)(=O)=O)CC1)C(C)C the results were CHRM1 agonist -6, CHO-K1 Ca antag -10, M1 PAM -28, CHO-K1 Ca PAM 17, M1 ag parental 0 and CHRM1 antagonist 62*.
